Compound activity deposited in PubChem BioAssay by National Center for Advancing Translational Sciences (NCATS).
Rows were chosen to be rich in hits. Some 11% of all compounds tested hit in one or more screens of this group.
G9a inh = inhibitors of human histone lysine methyltransferase G9a; Q96KQ7; G9a H3K9 monomethylation, AlphaScreen, 2 h; Potency, µM (series often up to 102 µM), usual class: inhibitors; hit rate 8.8% among 350,000; AID 504332; also: nearly all actives have a fitted effect of over 75% in size
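AlphaScreen detection with an anti-monomethyl H3K9 antibody quantified product after a 2 h room-temperature reaction containing 500 nM biotinylated H3K9 peptide, 20 µM SAM and 20 nM enzyme, which had been preincubated 15 min with compound.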
VDR inh = blocks the human vitamin D receptor; VDR-SRC2-3 peptide fluorescence polarization, 2 h; Potency, µM, usual class: inhibitors; AID 504847; hit rate 0.93% among 400,000
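Fluorescence polarization assay of small-molecule disruption of VDR binding to coregulator peptide SRC2-3. Compounds and controls pin-transferred, then read after 2 h incubation at ambient room temperature.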
BAZ2B block = BAZ2B (human) inhibition; Potency, µM (doses to about 114 µM), usual class: inhibitors; hit rate 4.4% among 360,000; AlphaScreen BAZ2B-H3K14Ac peptide displacement; also: nearly all actives have a fitted effect of over 60% in size
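Inhibition is scored as reduced AlphaScreen emission. The BAZ2B/b-H3(5-23)K14Ac complex (50 nM each) in PBS pH 7.4, 0.01% Tween-20 meets compound (up to 110 uM) for 30 min at RT before bead addition.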
HP1b binding inh = blocks HP1-beta chromodomain binding to methylated histone tails | P83916 | hit rate 0.56% among 390,000 | Potency, µM (doses to about 114 µM), actives largely listed as inhibitors | AlphaScreen HP1-beta / biotin-H3K9me3 peptide binding; also: nearly all actives have a fitted effect of over 70% in size
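Compound inhibition of the preformed complex between 50 nM HP1-beta and 50 nM biotinylated H3K9me3 peptide was read by AlphaScreen. Buffer was PBS pH 7.4 with 0.01% Tween-20. Incubations ran 30 min at room temperature, with 10 ug/mL donor/acceptor beads.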
JMJD2A Tudor inh = blocks the human JMJD2A Tudor domain; O75164; AlphaScreen JMJD2A-Tudor / H3K4me3 peptide binding; Potency, µM (doses to about 114 µM), usual class: inhibitors; hit rate 4.4% among 390,000; AID 504339; also: nearly all actives have a fitted effect of over 50% in size
Target sequence (O75164 whole entry, looked up, the tested form may be a part): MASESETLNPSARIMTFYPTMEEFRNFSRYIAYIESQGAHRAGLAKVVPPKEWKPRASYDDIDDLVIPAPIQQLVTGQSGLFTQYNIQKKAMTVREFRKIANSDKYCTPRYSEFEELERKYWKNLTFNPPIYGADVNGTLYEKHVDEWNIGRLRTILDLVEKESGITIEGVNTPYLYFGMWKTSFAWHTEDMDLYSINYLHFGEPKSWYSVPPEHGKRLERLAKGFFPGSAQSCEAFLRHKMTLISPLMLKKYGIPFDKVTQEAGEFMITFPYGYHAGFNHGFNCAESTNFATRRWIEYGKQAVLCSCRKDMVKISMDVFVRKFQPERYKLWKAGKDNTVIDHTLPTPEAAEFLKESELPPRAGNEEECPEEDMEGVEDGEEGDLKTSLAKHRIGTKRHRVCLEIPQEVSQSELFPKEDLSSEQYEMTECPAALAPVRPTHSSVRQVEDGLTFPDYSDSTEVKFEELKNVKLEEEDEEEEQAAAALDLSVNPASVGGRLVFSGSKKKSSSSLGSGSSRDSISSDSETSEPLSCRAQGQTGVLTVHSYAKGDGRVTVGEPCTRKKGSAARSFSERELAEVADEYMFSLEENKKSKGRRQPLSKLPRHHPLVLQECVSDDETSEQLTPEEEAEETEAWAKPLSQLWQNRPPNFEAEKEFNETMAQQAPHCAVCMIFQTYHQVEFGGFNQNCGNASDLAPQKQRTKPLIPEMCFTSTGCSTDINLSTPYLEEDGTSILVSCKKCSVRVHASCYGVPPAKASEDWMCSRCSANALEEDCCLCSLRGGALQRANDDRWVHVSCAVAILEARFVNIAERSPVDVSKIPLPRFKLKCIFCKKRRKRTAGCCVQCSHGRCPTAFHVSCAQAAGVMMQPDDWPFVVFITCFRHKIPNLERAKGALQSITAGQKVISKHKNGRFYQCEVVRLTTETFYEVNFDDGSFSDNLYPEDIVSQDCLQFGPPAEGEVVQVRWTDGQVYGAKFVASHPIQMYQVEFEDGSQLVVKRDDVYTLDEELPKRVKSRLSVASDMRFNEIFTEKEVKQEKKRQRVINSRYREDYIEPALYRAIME
PLK1 PBD block = PLK1 (human) polo-box domain binding inhibition; P53350; Plk1 PBD binding of FITC phosphopeptide, fluorescence polarization; Potency, µM, actives largely listed as inhibitors; hit rate 2.8% among 360,000; AID 720504; also: series mostly up to about 57 µM; nearly all actives have a fitted effect of over 65% in size
A number is an active result; 0 = inactive; ? = inconclusive; - = no result given; [ ] = remark or other dose. Calls follow the shape of the dose curve; as a rule, active = well fitted curve in the direction sought with a large enough effect; inconclusive = small, poorly fitted or top-dose-only effect, or another doubt; inactive = no such curve, though single readings can be large; an effect the other way counts as inactive or inconclusive.

SMILES	G9a inh	VDR inh	BAZ2B block	HP1b binding inh	JMJD2A Tudor inh	PLK1 PBD block
Cc1cc(F)ccc1NC(=O)c1cccnc1	0	0	0	0	0	0
Cc1cccc(Nc2nc(-c3ccc(O)c(O)c3)cs2)n1	40µM	0	50µM	?	?	0
O=c1[nH]c2cc3c(cc2cc1CN(Cc1ccco1)C(=S)NCC1CCCO1)OCCO3 (stereo not drawn)	0	0	0	0	0	0
Cc1ccccc1Nc1nc(N)nc(CSc2nnnn2C)n1	0	0	56µM	0	?	0
COc1ccc(CNC(=O)C2CCCN2S(=O)(=O)c2ccc(F)cc2)cc1 (stereo not drawn)	0	0	0	0	0	0
O=c1[nH]cnc2ncc(-c3ccc(O)cc3)nc12	-	0	-	0	79µM	0
CCc1ccccc1Nc1nc(N)nc(CSc2nnnn2C)n1	0	0	?	0	0	0
CCOC(=O)c1c(-c2ccccc2)oc2ccc(N(C(C)=O)S(=O)(=O)c3cc(C)ccc3C)cc12	0	0	0	0	0	-
Cc1ccc(S(=O)(=O)NCCOc2nc(N(C)C)nc(N(C)C)n2)cc1	-	?	0	0	0[11.4 µM]	24µM
COc1ccc2oc(-c3cccc(NC(=O)c4sc5c([N+](=O)[O-])cccc5c4Cl)c3)nc2c1	0	0	0	0	0	-
COc1cccc(-n2cc3c(=O)n(C)c(=O)n(C)c3c2)c1	35.5µM	0	?	0	0	0
CCCCn1nc(C(=O)N(C)C2CCCCC2)c2ccccc2c1=O	0[12.7 µM]	0	0	0	0	0
Cc1ccc2c(c1)C(=O)[C@@]1(O)CCN(c3ccccc3)C1=N2	-	0	-	-	-	-
CCn1c(=O)n(CC)c2cc(N3CCCC3)c(NC(=O)c3ccccc3F)cc21	40µM	0	?	?	56µM	24µM
C=CCSc1ncnc2c1oc1nc3c(cc12)COC(C)(C)C3	0	0	0	0	0	0
CC1(C)c2ccccc2N2CCC(=O)NC21/C=C/c1ccco1 (stereo not drawn)	40µM	0	?	0	0	0
CN(C)CC(CCC(CN(C)C)C(=O)c1ccccc1)C(=O)c1ccccc1 (stereo not drawn)	45µM	45µM	0	0	0	13µM
CC(=O)N(C(C)=O)c1nc2nc(C)cc(C)n2n1	?	0	56µM	0	?	?
CC(=O)Nc1ccc(S(=O)(=O)Nc2cccc(C(=O)Nc3ccccc3C(=O)O)c2)cc1	0	0	0	0	0	0
CCC(=O)OCOc1ccc(/C=C2/CCC(CN(C)C)C2=O)cc1 (stereo not drawn)	-	10µM	-	?	89.1µM	4.74µM
O=[N+]([O-])c1ccc2[nH]c(=S)sc2c1	-	?	-	?	50µM	0
CCOC(=O)N/N=C(\CCC(=O)O)c1cccs1	0	0	0	0	0	0
CC1Sc2ccc(S(=O)(=O)CCC(=O)N3CCCC3)cc2NC1=O (stereo not drawn)	0	0	0	0	0	0
COc1ccccc1/C=C1\SC(=O)N(CCC(=O)N2CCCCC2CCO)C1=O (stereo not drawn)	-	0	?	0	?	0
CCN1CCN(c2ccc(S(=O)(=O)N3CCOCC3)cc2NC(=O)CC(NC(C)=O)c2ccccc2)CC1 (stereo not drawn)	-	0	-	0	0	0
SMILES	G9a inh	VDR inh	BAZ2B block	HP1b binding inh	JMJD2A Tudor inh	PLK1 PBD block
Cc1ccc(Cl)cc1N1CCN(S(=O)(=O)c2c(C)[nH]c(=O)[nH]c2=O)CC1	0[12.7 µM]	0	0	0	0	0
CCOC(=O)c1cc(NC(=O)c2cc(C)on2)cc(C(=O)OCC)c1	0[12.7 µM]	0	0	0	0	0
O=C(NCc1ccco1)c1cc(-c2ccccc2)nc2ccccc12	0[2.33 µM]	0	0	0	0	0
COc1ccc2c(CCNC(N)=S)c[nH]c2c1	0	?	89.1µM	0	20µM	18.9µM
C=CCNc1nc(-c2cccs2)c(CC(=O)O)s1	0[12.7 µM]	0	?	0	0	?
COc1ccccc1NC(=O)CSc1nnc(C2CCCCC2)n1N	0	?	0	0	0	0
COc1ccc(N=Nc2[nH]c3ccc(C)cc3c2O)cc1	11µM	0	?	0	0	0
O=C(c1ccc(Br)cc1)N1CCCc2ccccc21	0	?	0	0	?	?
COCCNC(=O)CSc1nc2cc3c(cc2c(=O)n1Cc1ccc(C(=O)NCCc2ccc(OC)c(OC)c2)cc1)OCO3	0	0	0	0	0	-
CCOc1ccc(NC(=O)c2c3c(nc4ccccc24)CCC3)cc1	?	0	0	0	0	0
CC(/C=N/NC(=O)CSc1n[nH]c(=O)[nH]c1=O)=C\c1ccccc1	0	0	0	0	0	0
O=c1c2c([N+](=O)[O-])cc([N+](=O)[O-])cc2sn1-c1ccc(Br)cc1	1.41µM	25.1µM	5.01µM	7.94µM	17.8µM	2.67µM
Cc1ccc(/C([O-])=C(/C(=S)NCCN2CCOCC2)[n+]2ccccc2)cc1[N+](=O)[O-]	0[12.7 µM]	0	0	0	0[11.4 µM]	0
CC(C)c1ccc(NC(=O)Nc2cc3sccc3n2C)cc1	?	0	0	0	?	0
COc1cc(C)c(NC(=S)Nc2cccc(Cl)c2)cc1OC	89µM	?	0	?	0	?
COc1ccc(NC(=O)c2cc3cccc(OC)c3oc2=Nc2ccc(C(=O)O)cc2)cc1OC	39.8µM	0	0	0	0	0
CCc1ccc([C@@H]2CC=C(C(=O)O)CN2S(=O)(=O)c2ccc(C)cc2)cc1	0[2.33 µM]	0	0	0	0	0
O=C(C#Cc1ccccc1)c1ccc([N+](=O)[O-])cc1	10µM	14µM	?	0	0	0.47µM
CCN(CC)S(=O)(=O)c1ccc(NC2c3ccccc3C(=O)N2Cc2ccco2)cc1 (stereo not drawn)	?	0	0	0	0	0
CCN(CC)S(=O)(=O)c1cc(NC(=O)C(C)N2CCc3ccccc32)ccc1C (stereo not drawn)	25µM	0	-	0	?	0
COc1ccccc1Cc1nc2ccccc2nc1SCC(=O)Nc1ccccc1C(F)(F)F	0	0	0	0	0	-
CN1C(=O)/C(=C\c2ccccc2OCc2ccccc2)SC1=S	0	0	0	0	0	0
CCN1CCCc2cc(CN(CCN3CCOCC3)C(=O)Nc3ccc(C)c(C)c3)ccc21	8.9µM	0	45µM	?	28µM	0
CCCCC(=O)NC(=S)Nc1nnn(CCC)n1	10µM	0	71µM	0	3.5µM	0
COc1cc(S(=O)(=O)NCCc2ccc3c(c2)OCO3)ccc1-n1cnnn1	56µM	0	0	0	0	0
COc1ccccc1-c1nc(C#N)c(N2CCN(c3ccccc3)CC2)o1	?	0	11µM	?	?	0
COc1cc(C(=O)Nc2nc(C)c(Cc3ccc4c(c3)OCO4)s2)cc(OC)c1OC	4µM	?	0	?	?	9.5µM
COc1ccc(-c2nc(CS(=O)CC(=O)NCCc3ccc(OC)c(OC)c3)c(C)o2)cc1 (stereo not drawn)	0	0	0	0	0	0
CN1CCN(C(=O)c2ccc(S(=O)(=O)N(C)c3ccccc3)cc2)CC1	-	-	-	-	-	0
